SRC2 TRFRET art: counter-screen for PPARgamma SRC-2 recruitment agonists: TR-FRET artefact | TR-FRET ratio at 8 µM | stronger effect = higher value | actives 0.4% (n = 200,000)
SRC1 TRFRET art: counter-screen for PPARgamma SRC-1 recruitment agonists: TR-FRET artefact. actives 0.34% (n = 99,000). TR-FRET detection artefact counter-screen, emission ratio; stronger effect = higher value. TR-FRET ratio at 8 µM; in the data active means TR-FRET ratio above about 2300
PPARg SRC2 recr: agonists of SRC-2 recruitment by human PPARgamma; PPARgamma LBD-SRC-2 recruitment, biochemical; activation, % at 8 µM; actives 0.34% (n = 200,000); in the data active means activation above about 22%
Target sequence (P37231 whole entry, looked up, the tested form may be a part): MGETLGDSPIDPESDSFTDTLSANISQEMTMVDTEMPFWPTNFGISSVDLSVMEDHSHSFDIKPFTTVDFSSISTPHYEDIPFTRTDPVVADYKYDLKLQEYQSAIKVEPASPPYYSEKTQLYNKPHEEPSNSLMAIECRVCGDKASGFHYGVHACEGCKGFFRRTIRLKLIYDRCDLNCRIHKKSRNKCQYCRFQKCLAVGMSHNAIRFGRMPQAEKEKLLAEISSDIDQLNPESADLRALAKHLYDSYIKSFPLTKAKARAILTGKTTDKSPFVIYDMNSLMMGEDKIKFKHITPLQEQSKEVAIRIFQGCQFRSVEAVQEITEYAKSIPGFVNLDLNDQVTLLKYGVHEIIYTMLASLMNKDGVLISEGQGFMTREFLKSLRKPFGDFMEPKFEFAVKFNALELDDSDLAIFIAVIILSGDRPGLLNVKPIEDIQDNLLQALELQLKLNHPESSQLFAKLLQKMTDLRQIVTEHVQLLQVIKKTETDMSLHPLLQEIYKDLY
PPARg SRC1 recr: PPARgamma-driven SRC-1 recruitment agonism. PPARgamma-SRC-1 coactivator recruitment biochemical assay. activation, % at 8 µM. actives 0.41% (n = 200,000). AID 631; in the data active means activation above about 19%
PPARg SRC-3 ag: agonists of human PPARgamma SRC-3 coactivator recruitment; biochemical PPARgamma/SRC-3 coactivator recruitment assay; actives 0.26% (n = 200,000); P37231; activation, % at 8 µM; in the data active means activation above about 23%
SRC3 TRFRET art: flags TR-FRET format artefacts in PPARgamma SRC-3 recruitment agonist screen; TR-FRET artefact counter-screen, PPARgamma/SRC-3 format; stronger effect = higher value; TR-FRET ratio at 8 µM; actives 0.39% (n = 99,000)
PPARg SRC2 conf: confirmation of agonists of SRC-2 recruitment by human PPARgamma | shares compounds with PPARg SRC-3 ag | actives 52% (n = 790) | activation, % at 8 µM | biochemical SRC-2 recruitment by PPARgamma; in the data active means activation above about 22%
PPARg SRC1 ag: human PPARgamma SRC-1 recruitment agonism, confirmation | shares compounds with PPARg SRC-3 ag | PPARgamma–SRC-1 coactivator recruitment biochemical assay | activation, % at 8 µM | actives 43% (n = 790); in the data active means activation above about 20%
PPARg SRC3 conf: human PPARgamma SRC-3 recruitment agonism, confirmation; activation, % at 8 µM; shares compounds with PPARg SRC-3 ag; biochemical PPARgamma-SRC-3 coactivator recruitment, agonist mode; AID 1301; actives 29% (n = 790); in the data active means activation above about 24%
Hits are given with their value; i = inactive; nt = not tested or not shown. Sampled rows, rich in hits. Any-hit rate of the full collection: about 0.84%. Unless noted, no stated cut-off is given here; in the data, active means TR-FRET ratio above about 2000; inactive means the rest.

SMILES | SRC2 TRFRET art | SRC1 TRFRET art | PPARg SRC2 recr | PPARg SRC1 recr | PPARg SRC-3 ag | SRC3 TRFRET art | PPARg SRC2 conf | PPARg SRC1 ag | PPARg SRC3 conf
CCOC(=O)c1c(NC(=O)CSc2nnc(-c3ccc(C)cc3)o2)sc(C(C)=O)c1C | i | nt | i | i | i | nt | nt | nt | nt
CN1C(=O)/C(=C/C=C2\SCCN2C)N(C)C1=S | i | i | i | 23.2 | i | i | i | i | i
CCNC(=O)c1ccccc1SCc1ccccc1 | i | i | i | i | i | i | nt | nt | nt
Oc1cc2ccccc2cc1-c1n[nH]c(=S)n1Cc1ccco1 | i | i | i | 22 | i | i | i | i | i
O=C1c2cnc3nc(SCc4ccc(Cl)cc4)nn3c2CC2c3ccccc3CCN12 (stereo unspecified) | i | nt | i | i | i | nt | nt | nt | nt
CC(C)NS(=O)(=O)c1ccc(NC(=O)NC2CCCCC2)cc1 | i | i | i | i | i | i | nt | nt | nt
S=c1[nH]nc(-c2ccco2)n1-c1ccc(Cl)cc1 | i | i | 22.8 | i | i | 2067 | i | i | i
CCOC(=O)c1sc(C)c2c1NC(C)(c1cccs1)NC2=O (stereo unspecified) | i | nt | i | i | 26 | nt | i | i | i
Cn1c(O)c(C(C#N)=C2N=c3ccccc3=N2)c2ccccc21 | i | nt | i | 22 | i | nt | i | i | i
CCOC(=O)c1sc(=NC(=O)c2cc(OC)c(OC)c(OC)c2)n(C)c1C | i | nt | i | i | 338 | nt | nt | nt | nt
O=C(O)c1ccc(N2C(=O)/C(=C/C=C/c3ccccc3)SC2=S)cc1 | i | i | i | i | i | i | nt | nt | nt
Cc1ccc(/C(O)=C2\C(=O)C(=O)N(c3cc(C)on3)C2c2cccc(Cl)c2)cc1 (stereo unspecified) | i | nt | i | i | i | nt | nt | nt | nt
O=C(COC(=O)/C=C/C(=O)N1CCN(c2ccccc2)CC1)NC(c1ccccc1)c1ccccc1 | i | i | i | i | i | i | nt | nt | nt
CCCCOc1ccc(-c2cc(C(F)(F)F)c(C#N)c(SCC(=O)O)n2)cc1 | i | i | i | i | i | i | nt | nt | nt
CSc1c(SCc2ccccc2)cnn(-c2ccccc2)c1=O | i | 2714 | 27 | 24 | i | 2060 | 50 | 36 | 33
CCC(=O)N/C(=N/c1nc(C)cc(C)n1)Nc1cccc(OC)c1 | i | nt | i | i | i | nt | nt | nt | nt
Cc1cc(C2C(C#N)=C(N)SC(N)=C2C#N)c(C)s1 | i | nt | 25.2 | i | i | nt | i | i | i
COc1ccccc1C1CC(c2ccccc2)=NN1C(=S)Nc1ccccc1 (stereo unspecified) | 2595 | 3073 | 37 | 43 | 23 | 2517 | 70 | 51 | 44
O=C(N/N=C/c1ccc(Br)s1)c1c[nH]c2ccccc12 | i | i | i | i | i | i | nt | nt | nt
Cn1c(=O)cc(SCC(=O)N2CCCC2)c2ccccc21 | 2431 | 2601 | 35 | 30 | i | 2626 | 37 | 24 | 26
CN1CCCN(S(=O)(=O)c2ccc(Cl)c(Cl)c2)CC1 | i | i | i | i | i | i | nt | nt | nt
COc1ccc(-c2nc(-c3cccs3)c(-c3cccs3)[nH]2)cc1OC | 2267 | nt | 28 | 23 | 30 | nt | 35 | 31 | 26
COC(=O)C1CCN(CC(=O)Nc2ccc(OC)c(Cl)c2)CC1 | i | i | i | i | i | i | nt | nt | nt
C=CCSC1=Nc2cc(OC)c(OC)cc2C2=NC(=O)CN12 | i | i | i | 21 | i | i | 29 | i | i
CCn1c(=O)cc(SCC(=O)N2CCN(C3CCCCC3)CC2)c2ccccc21 | 2255 | nt | 35.2 | 19.3 | 36.5 | nt | 27.1 | i | i
SMILES | SRC2 TRFRET art | SRC1 TRFRET art | PPARg SRC2 recr | PPARg SRC1 recr | PPARg SRC-3 ag | SRC3 TRFRET art | PPARg SRC2 conf | PPARg SRC1 ag | PPARg SRC3 conf
Cc1ccc(S(=O)(=O)c2nc(-c3cccs3)oc2SCC(N)=O)cc1 | i | nt | 31.2 | i | i | nt | 31.6 | 31.7 | i
CCc1ccc(NC(=O)Cn2c3[n+](c4c(F)c(F)ccc42)CCCCC3)cc1 | i | i | i | i | i | i | nt | nt | nt
COc1ccc(N2CCN(C(=O)c3cccn4c(=O)c5ccccc5nc34)CC2)cc1 | i | i | i | i | i | i | nt | nt | nt
CCOC(=O)c1c(NC(=O)C2=C(C)NC(=S)NC2c2ccc(F)cc2)sc(C)c1C (stereo unspecified) | i | i | i | i | i | i | nt | nt | nt
Cn1c(=O)cc(SCC(=O)N2CCN(c3ccccn3)CC2)c2ccccc21 | 2556 | nt | 55.4 | 38.3 | 53.0 | nt | 39.9 | 29.1 | 27.3
CC(C)N(C(=O)c1ccccc1-c1ccccc1)C(C)C | i | nt | i | i | i | nt | nt | nt | nt
Cc1ccc(N=Cc2sc(O)c3ccccc23)cc1 | i | nt | 29 | 25 | i | nt | i | i | i
CSc1oc(-c2ccccc2)nc1S(=O)(=O)c1ccc(C)cc1 | i | i | 26.0 | i | i | 2062 | 25.1 | 20.3 | i
O=C(NC(=S)Nc1ccc(S(=O)(=O)Nc2nccs2)cc1)c1ccccc1 | i | i | i | i | i | i | nt | nt | nt
CCOc1ccc(CCNC(=O)CSc2cc(=O)n(CC)c3ccccc23)cc1OCC | 2084 | i | 31 | 20 | i | i | 25 | i | i
COc1c(F)c(F)c(C(=O)Nc2ccc3oc(-c4ccncc4)nc3c2)c(F)c1F | i | nt | i | 82 | 74 | nt | 71 | 66 | 49
COc1ccc(C2CC(c3ccc(Br)cc3)=NN2C(=S)Nc2ccccc2)cc1 (stereo unspecified) | 2406 | 2916 | 26 | 28 | i | 2737 | 44 | 39 | 26
Cc1ccc2nc(N3CCN(C)CC3)c(C#N)cc2c1 | i | nt | i | i | i | nt | nt | nt | nt
CC(=O)Nc1ccc(NC(=O)/C=C/c2ccccc2)cc1 | i | i | i | i | i | i | nt | nt | nt
COc1ccc(-c2c3c([nH]c(=S)c2C#N)CCC3)cc1 | 4167 | nt | 85.8 | 63.7 | 107.7 | nt | nt | nt | nt
CCCCNC(=O)CSc1nc(CCC)nc2ccccc12 | i | i | i | 31 | 31 | i | i | 24 | i
O=C(O)COc1ccc2nsnc2c1Cl | 2267 | nt | 37 | 38 | 50 | nt | 46 | 42 | 27
COc1ccc(-c2[nH]ncc2CN(Cc2nccn2C)C(C)C)c(F)c1 | i | i | i | i | i | i | nt | nt | nt
COc1ccc2[nH]c3ccccc3c2c1 | i | nt | i | i | i | nt | nt | nt | nt
CCCCNS(=O)(=O)c1ccc2nc(SCC(=O)c3ccc(C#N)cc3)[nH]c2c1 | i | i | i | i | i | i | nt | nt | nt
O=C(Nc1cccnc1)c1cc(-c2ccc(F)cc2)on1 | i | i | i | i | i | i | nt | nt | nt
CSc1oc(-c2ccccc2)nc1C(N)=O | i | nt | i | i | 30 | nt | 27 | i | i

High-throughput results deposited in PubChem BioAssay by The Scripps Research Institute Molecular Screening Center.
